For seven compounds, outcome and AC50 results are on record in PubChem BioAssay (EPA / NIEHS).

Activity calls are given as the source filed them. The calls were made as follows: active = hit-call score of the fitted dose curve at least 0.9, where 1 is the maximum; inactive = score below 0.9.

Experiment [1] is described as follows: ATG_E_Box_CIS: Attagene CIS-FACTORIAL HepG2 Assay for human Enhancer Box (E-box) (AID 2282936). As to conditions: HepG2 E-box cis-reporter transcription, actives raise or lower the signal. In a few lines:
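DMSO served as negative control and baseline for bidirectional fitting. Human hepatoma HepG2 cells, transiently transfected with cis-reporter constructs, were dosed 24 h; reporter mRNA read by RT-PCR and capillary electrophoresis.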

Experiment [2] in a line: ATG_M_61_CIS: Attagene CIS-FACTORIAL HepG2 Assay for M61 Transcription Factor (Internal Marker) (AID 2282937). As to conditions: HepG2 Attagene CIS-FACTORIAL M61 internal marker reporter; actives raise or lower the signal. In a few lines:
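Fluorescence from labelled cDNA fragments, separated by capillary electrophoresis, quantifies reporter induction. HepG2 cells bearing transiently transfected cis-promoter MRTUs were incubated with test chemical for 24 h; DMSO defined baseline for gain/loss fitting.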

Experiment [3] in a line: ATG_EGR_CIS: Attagene CIS-FACTORIAL HepG2 Assay for human Early Growth Response 1 (EGR1) (AID 2282938). As to conditions: HepG2 Attagene CIS-FACTORIAL EGR reporter mRNA; actives raise or lower the signal. In a few lines:
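Cell-based multiplex transcription assay: HepG2 carrying transfected cis-element reporter units, 24 h chemical treatment. Fluorescence from capillary electrophoresis of RT-PCR products gives mRNA levels; fitting is bidirectional relative to DMSO.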

Experiment [4] can be described thus: ATG_M_19_CIS: Attagene CIS-FACTORIAL HepG2 Assay for M19 Transcription Factor (Internal Marker) (AID 2282939). As to conditions: HepG2 Attagene CIS-FACTORIAL M19 internal marker reporter; actives raise or lower the signal. In a few lines: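 HepG2 cells transiently transfected with cis-regulated multiplexed reporter units, dosed 24 h. Reporter mRNA quantified by RT-PCR and capillary electrophoresis; internal background marker fitted bidirectionally versus DMSO.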

Experiment [5] is described as follows: ATG_Ets_CIS: Attagene CIS-FACTORIAL HepG2 Assay for human Erythroblast Transformation Specific (ETS) (AID 2282941). To be noted: HepG2 ETS cis-reporter transcription, actives raise or lower the signal. In a few lines:
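HepG2 cells transfected with multiple cis-regulated reporter units measuring endogenous ETS-driven transcription, 24 h after dosing. Reporter mRNA quantified by RT-PCR with capillary electrophoresis; bidirectional fit relative to DMSO.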

In experiment [6] the target is Hepatocyte nuclear factor 3-beta (Homo sapiens) (UniProt Q9Y261). Briefly: ATG_FoxA2_CIS: Attagene CIS-FACTORIAL HepG2 Assay for human Forkhead box A2 (FOXA2) (AID 2282942). As to conditions: HepG2 cis-reporter transcription factor activity, 24 h; actives raise or lower the signal. In a few lines:
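In transiently transfected human HepG2 cells, promoter-driven reporter mRNA levels after 24 h chemical exposure are determined via RT-PCR with capillary electrophoresis. DMSO serves as baseline for bidirectional fitting.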

Experiment [7] can be described thus: ATG_FoxO_CIS: Attagene CIS-FACTORIAL HepG2 Assay for human Forkhead box O (FoxO) (AID 2282943). To be noted: HepG2 Attagene cis-reporter, FoxO element, mRNA; actives raise or lower the signal. In a few lines: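 Endogenous transcription factor activity read from multiplexed cis-promoter reporter transcripts in transiently transfected HepG2, 24 h after dosing. Reporter RNA measured via RT-PCR plus capillary electrophoresis of FAM-labeled products; gain or loss relative to DMSO.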

Experiment [8] can be described thus: ATG_GATA_CIS: Attagene CIS-FACTORIAL HepG2 Assay for human GATA Binding Protein (AID 2282944). To be noted: HepG2 GATA cis-element reporter, Attagene multiplex mRNA; actives raise or lower the signal. In a few lines: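 HepG2 cells transiently transfected with multiplexed cis-element reporter units measure endogenous GATA activity; after 24 h compound exposure, reporter mRNA quantified by RT-PCR and capillary electrophoresis. Changes fitted in both directions vs DMSO.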

A short description of experiment [9]: ATG_GLI_CIS: Attagene CIS-FACTORIAL HepG2 Assay for human Zinc Finger Protein GLI1 (AID 2282945). To be noted: HepG2, Attagene cis-factorial reporter mRNA, GLI element; actives raise or lower the signal. In a few lines: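 Bidirectional curve fits relative to DMSO, using reporter mRNA levels from RT-PCR plus capillary electrophoresis. Cells were HepG2 transiently carrying cis-regulated reporter constructs, harvested 24 h after dosing.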

Experiment [10] deals with Bile acid receptor (Homo sapiens) (UniProt Q96RI1). The experiment in a line: ATG_IR1_CIS: Attagene CIS-FACTORIAL HepG2 Assay for human Nuclear Receptor Subfamily 1 Group H Member 4 (NR1H4), IR1 submotif (AID 2282946). As to conditions: IR1 reporter transcription, actives raise or lower the signal. In a few lines:
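Cells (human HepG2) carry transiently transfected cis-promoter reporter transcription units. Compounds are incubated 24 h, total RNA is reverse-transcribed and amplified, and labelled fragments are resolved by capillary electrophoresis. Curves use DMSO as baseline.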

Experiment [11] in a line: ATG_GRE_CIS: Attagene CIS-FACTORIAL HepG2 Assay for human Glucocorticoid Response Elements (GRE) (AID 2282947). As to conditions: HepG2 GRE cis-reporter, Attagene multiplex mRNA; actives raise or lower the signal. In a few lines: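 Assay uses human hepatoma HepG2 cells transfected with cis-promoter reporter units, exposed 24 h. mRNA from reporters detected by RT-PCR plus capillary electrophoresis; DMSO serves as negative control and baseline.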

A short description of experiment [12]: ATG_M_32_CIS: Attagene CIS-FACTORIAL HepG2 Assay for M32 Transcription Factor (Internal Marker) (AID 2282949).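 Also: background control marker of the multiplexed CIS panel rather than a real target.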 To be noted: HepG2 Attagene cis-factorial M32 reporter, mRNA; actives raise or lower the signal. In a few lines:
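Following 24 h chemical exposure of HepG2 cells transiently expressing cis-promoter reporter constructs, reporter transcript levels were determined by RT-PCR with fluorescent labelling and capillary electrophoresis, then fitted bidirectionally against DMSO.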

Experiment [13] in a line: ATG_M_06_CIS: Attagene CIS-FACTORIAL HepG2 Assay for M06 Transcription Factor (Internal Marker) (AID 2282950). To be noted: HepG2 Attagene CIS-FACTORIAL M06 internal marker reporter; actives raise or lower the signal. In a few lines: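 Internal background marker within multiplexed cis-reporter HepG2 system. Cells transiently transfected, dosed 24 h; reporter mRNA measured by RT-PCR, HpaI digestion and capillary electrophoresis. Bidirectional fit relative to DMSO.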

Experiment [14] concerns the target Hypoxia-inducible factor 1-alpha (Homo sapiens) (UniProt Q16665). The experiment in a line: ATG_HIF1a_CIS: Attagene CIS-FACTORIAL HepG2 Assay for human Hypoxia Inducible Factor 1 (HIF1A) (AID 2282951). To be noted: HepG2 Attagene cis-factorial HIF1a reporter transcription; actives raise or lower the signal. In a few lines:
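In this multiplexed cell assay, HepG2 cells bearing transfected cis reporters are dosed for 24 h and reporter mRNA is read by RT-PCR plus capillary electrophoresis; signal increases and decreases are both scored against DMSO.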

Experiment [15] has as its target Hepatocyte nuclear factor 6 (Homo sapiens) (UniProt Q9UBC0). Briefly: ATG_HNF6_CIS: Attagene CIS-FACTORIAL HepG2 Assay for human Hepatocyte Nuclear Factor 6 (HNF6) (AID 2282952). As to conditions: HepG2 Attagene cis-factorial HNF6 reporter transcription; actives raise or lower the signal. In a few lines: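 HepG2 cells transiently transfected with cis-element-driven multiplexed reporter units measuring endogenous transcription factor activity. After 24 h exposure, reporter mRNA quantified by RT-PCR, FAM-labelled fragments and capillary electrophoresis; bidirectional fitting versus DMSO.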

Experiment [16] deals with Heat shock factor protein 1 (Homo sapiens) (UniProt Q00613). Briefly: ATG_HSE_CIS: Attagene CIS-FACTORIAL HepG2 Assay for human Heat Shock Transcription Factor 1 (HSE) (AID 2282953). To be noted: HepG2 HSE cis-reporter, Attagene RNA transcription; actives raise or lower the signal. In a few lines: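 HepG2 cells transfected with cis-promoter reporter units sensing endogenous transcription factor activity; reporter mRNA quantified 24 h post-dose by RT-PCR and capillary electrophoresis of 6-FAM-labelled products. Bidirectional fitting against DMSO.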

The nature of experiment [17]: ATG_MRE_CIS: Attagene CIS-FACTORIAL HepG2 Assay for human Metal Responsive Element (MRE) (AID 2282954). As to conditions: HepG2 MRE cis-reporter transcription, Attagene multiplex; actives raise or lower the signal. In a few lines: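 After a 24 h chemical exposure, transiently transfected HepG2 cells yield RNA whose reporter sequences are amplified, FAM-labelled and sized by capillary electrophoresis. Curves are fitted bidirectionally relative to DMSO.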

Experiment [18] is described as follows: ATG_PBREM_CIS: Attagene CIS-FACTORIAL HepG2 Assay for human Phenobarbital-responsive Enhancer Module (PBREM) (AID 2282955). To be noted: HepG2 PBREM cis-reporter, Attagene multiplexed transcription; actives raise or lower the signal. In a few lines:
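After a 24 h incubation with test chemical, transfected HepG2 cells yield total RNA; reporter-specific RT-PCR products are fluorescently labelled, HpaI-digested and resolved by capillary electrophoresis against ROX size standards.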

A short description of experiment [19]: ATG_ISRE_CIS: Attagene CIS-FACTORIAL HepG2 Assay for human Interferon Regulatory Factor 1 (IRF1) binding to an Interferon-Stimulated Response Element (ISRE) (AID 2282948). To be noted: HepG2 ISRE cis-reporter (Attagene), mRNA transcription readout; actives raise or lower the signal. In a few lines: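 Transiently transfected HepG2 cells carrying cis-element reporter units, dosed 24 hours. Reporter mRNA quantified by RT-PCR, fluorescent primer extension, HpaI digestion and capillary electrophoresis. Bidirectional fitting relative to DMSO.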

A short description of experiment [20]: ATG_ERE_CIS: Attagene CIS-FACTORIAL HepG2 Assay for Estrogen Response Element (ERE) (AID 2282940). As to conditions: HepG2 ERE cis-reporter, Attagene RNA transcript; actives raise or lower the signal. In a few lines: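 HepG2 cells transiently transfected with multiplexed cis-element reporter units, measuring endogenous transcription factor activity; ERE reporter mRNA quantified after 24 h exposure by RT-PCR, fluorescent labelling, HpaI digestion and capillary electrophoresis. Bidirectional change versus DMSO.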

Chain of Bile acid receptor (Homo sapiens) (Q96RI1 whole entry, looked up, the tested form may be a part): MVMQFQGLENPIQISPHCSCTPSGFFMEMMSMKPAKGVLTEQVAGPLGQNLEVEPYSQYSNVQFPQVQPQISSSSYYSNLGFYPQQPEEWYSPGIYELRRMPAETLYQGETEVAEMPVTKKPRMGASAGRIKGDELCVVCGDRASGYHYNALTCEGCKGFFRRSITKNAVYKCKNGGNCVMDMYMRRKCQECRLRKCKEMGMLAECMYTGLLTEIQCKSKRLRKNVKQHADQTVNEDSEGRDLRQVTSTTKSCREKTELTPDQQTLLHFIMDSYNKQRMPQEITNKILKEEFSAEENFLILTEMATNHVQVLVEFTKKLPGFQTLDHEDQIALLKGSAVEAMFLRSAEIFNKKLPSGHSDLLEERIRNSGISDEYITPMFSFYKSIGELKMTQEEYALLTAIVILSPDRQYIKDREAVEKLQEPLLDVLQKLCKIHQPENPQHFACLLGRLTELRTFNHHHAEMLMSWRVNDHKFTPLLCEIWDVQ
Chain of Hepatocyte nuclear factor 6 (Homo sapiens) (Q9UBC0 whole entry, looked up, the tested form may be a part): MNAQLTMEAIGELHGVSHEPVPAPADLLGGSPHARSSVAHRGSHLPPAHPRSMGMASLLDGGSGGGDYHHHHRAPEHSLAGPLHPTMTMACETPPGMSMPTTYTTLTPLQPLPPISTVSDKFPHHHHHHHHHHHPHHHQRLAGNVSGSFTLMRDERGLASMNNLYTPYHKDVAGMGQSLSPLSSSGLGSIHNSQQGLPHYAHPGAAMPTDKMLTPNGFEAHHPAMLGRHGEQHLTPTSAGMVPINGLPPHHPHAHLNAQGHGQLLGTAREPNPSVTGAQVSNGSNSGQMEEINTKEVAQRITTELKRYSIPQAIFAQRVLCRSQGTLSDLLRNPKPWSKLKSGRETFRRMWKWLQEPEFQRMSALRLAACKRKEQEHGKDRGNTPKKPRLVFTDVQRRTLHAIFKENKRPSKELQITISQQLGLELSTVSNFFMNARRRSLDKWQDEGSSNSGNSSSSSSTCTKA
Chain of Hepatocyte nuclear factor 3-beta (Homo sapiens) (Q9Y261 whole entry, looked up): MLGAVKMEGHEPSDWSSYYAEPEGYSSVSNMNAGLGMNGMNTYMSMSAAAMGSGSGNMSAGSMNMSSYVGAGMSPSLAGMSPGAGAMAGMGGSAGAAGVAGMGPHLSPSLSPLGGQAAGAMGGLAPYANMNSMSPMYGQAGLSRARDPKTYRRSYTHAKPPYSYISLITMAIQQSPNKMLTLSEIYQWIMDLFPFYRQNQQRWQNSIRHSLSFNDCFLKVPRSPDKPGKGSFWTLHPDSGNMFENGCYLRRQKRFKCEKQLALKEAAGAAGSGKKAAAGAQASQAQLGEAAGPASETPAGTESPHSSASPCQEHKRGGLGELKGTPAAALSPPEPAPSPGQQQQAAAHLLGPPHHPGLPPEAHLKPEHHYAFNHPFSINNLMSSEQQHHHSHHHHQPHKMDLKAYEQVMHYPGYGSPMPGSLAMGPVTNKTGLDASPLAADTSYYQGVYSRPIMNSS
Chain of Hypoxia-inducible factor 1-alpha (Homo sapiens) (Q16665 whole entry, looked up): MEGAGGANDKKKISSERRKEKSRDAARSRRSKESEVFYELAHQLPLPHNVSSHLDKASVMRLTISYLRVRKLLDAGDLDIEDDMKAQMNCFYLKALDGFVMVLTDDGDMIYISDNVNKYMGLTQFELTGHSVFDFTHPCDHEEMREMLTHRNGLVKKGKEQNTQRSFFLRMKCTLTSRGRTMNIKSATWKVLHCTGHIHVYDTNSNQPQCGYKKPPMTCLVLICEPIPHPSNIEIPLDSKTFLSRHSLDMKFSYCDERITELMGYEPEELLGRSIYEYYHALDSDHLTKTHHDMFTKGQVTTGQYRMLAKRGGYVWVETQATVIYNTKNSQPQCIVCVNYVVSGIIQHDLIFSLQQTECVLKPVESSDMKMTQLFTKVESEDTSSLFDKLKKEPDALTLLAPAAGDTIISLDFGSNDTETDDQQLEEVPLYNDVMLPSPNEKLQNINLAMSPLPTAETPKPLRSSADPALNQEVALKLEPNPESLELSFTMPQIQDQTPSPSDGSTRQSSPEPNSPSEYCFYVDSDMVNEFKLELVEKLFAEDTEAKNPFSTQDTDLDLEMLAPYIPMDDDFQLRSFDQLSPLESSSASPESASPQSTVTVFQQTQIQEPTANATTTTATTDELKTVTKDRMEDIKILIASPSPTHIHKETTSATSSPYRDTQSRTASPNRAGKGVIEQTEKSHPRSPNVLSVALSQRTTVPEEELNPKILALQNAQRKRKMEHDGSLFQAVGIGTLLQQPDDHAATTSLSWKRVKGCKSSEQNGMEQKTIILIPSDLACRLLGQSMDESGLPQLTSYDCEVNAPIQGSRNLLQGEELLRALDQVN
Chain of Heat shock factor protein 1 (Homo sapiens) (Q00613 whole entry, looked up): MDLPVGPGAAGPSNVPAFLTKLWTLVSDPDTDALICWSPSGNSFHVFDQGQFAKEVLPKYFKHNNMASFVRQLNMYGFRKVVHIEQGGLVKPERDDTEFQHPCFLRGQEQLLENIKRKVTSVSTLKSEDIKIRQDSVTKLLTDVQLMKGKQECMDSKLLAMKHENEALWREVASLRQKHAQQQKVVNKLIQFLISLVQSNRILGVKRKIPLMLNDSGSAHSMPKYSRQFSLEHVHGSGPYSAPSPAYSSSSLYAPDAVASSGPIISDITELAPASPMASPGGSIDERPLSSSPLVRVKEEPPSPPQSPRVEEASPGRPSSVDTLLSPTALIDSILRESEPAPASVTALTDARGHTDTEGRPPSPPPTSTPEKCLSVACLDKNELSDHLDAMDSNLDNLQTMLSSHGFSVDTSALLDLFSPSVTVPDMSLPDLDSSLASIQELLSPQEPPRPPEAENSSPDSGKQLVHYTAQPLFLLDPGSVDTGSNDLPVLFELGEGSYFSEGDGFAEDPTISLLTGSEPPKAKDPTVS

As to `CCCOCC(=Nc1ccc(Cl)cc1C(F)(F)F)n1ccnc1`, the outcome in [1], in experiment [2], in experiment [3], in experiment [4], in experiment [5] and in experiment [6] was inactive. Besides, the compound was called inactive in [7], in experiment [8], in experiment [9], in experiment [10], in experiment [11] and in experiment [12]. In addition, the compound was classed as inactive in experiment [13], in experiment [14], in experiment [15], in experiment [16], in experiment [17] and in experiment [18].
`CCCCSP(=O)(SCCCC)SCCCC`: the AC50 in experiment [1] is 56.5 µM (active); in experiment [8] it was 81.2 µM (active); in experiment [9] it was 79.8 µM (active); in experiment [11], 50 µM (active); in experiment [19], 58.6 µM (active); in [12], 77.9 µM (active). The AC50 was 23.4 µM (active) in experiment [17] and 50 µM (active) in experiment [18]. Further, the outcome in [2], in experiment [3], in experiment [4], in experiment [5], in experiment [6] and in experiment [7] was inactive. For the same compound, the compound was called inactive in [10], in experiment [13], in [14], in experiment [15] and in experiment [16].
In the case of `CSc1nc(NC(C)C)nc(NC(C)C)n1`, the outcome in experiment [1], in [2], in [3], in experiment [4], in [20] and in [5] was inactive. For the same compound, the result in [6], in [7], in experiment [8], in experiment [9], in [12] and in [13] was inactive. Also, the compound was called inactive in [15], in experiment [16], in experiment [17] and in experiment [18].
On to `CCCSP(=O)(OCC)SCCC`, for which the result in experiment [1], in [2], in experiment [3], in [4], in [5] and in experiment [6] was inactive. Further, the compound was called inactive in experiment [7], in experiment [8], in experiment [9], in experiment [10], in experiment [11] and in experiment [12]. For the same compound, the outcome in [13], in experiment [15], in [16], in experiment [17] and in experiment [18] was inactive.
As to `N#CSCSC#N`, the result in experiment [1], in experiment [2], in experiment [3], in experiment [4], in [5] and in experiment [6] was inactive. For the same compound, the compound was classed as inactive in experiment [7], in experiment [8], in experiment [9], in [10], in experiment [11] and in [12]. Also, the call in experiment [13], in experiment [14], in [15], in experiment [16], in experiment [17] and in [18] was inactive.
For `CCc1cccc(CC)c1N(COC)C(=O)CCl`, the result in experiment [1], in experiment [2], in experiment [3], in experiment [4], in [20] and in experiment [5] was inactive. The compound was classed as inactive in [6], in [7], in experiment [8], in experiment [9], in experiment [10] and in experiment [11]. In addition, the call in experiment [19], in experiment [12], in experiment [13], in experiment [14], in experiment [15] and in experiment [16] was inactive. In addition, the result in experiment [17] and in [18] was inactive.
For the compound `Cc1cc(C2CC2)nc(Nc2ccccc2)n1`, the result in experiment [1], in experiment [2], in [4], in experiment [5], in [8] and in [9] was inactive. Besides, the call in experiment [10], in [12], in experiment [13], in experiment [15] and in experiment [16] was inactive. Besides, the AC50 is 50 µM (active) in experiment [3]; 12.8 µM (active) in [20]; 33 µM (active) in experiment [6]; 50 µM (active) in experiment [7]; 74.7 µM (active) in [17]; 50 µM (active) in experiment [18].
